Measurements published in the supplement of paper PMC8387472.

Compound: Cc1cc(C)nc(SCC(=O)Nc2ncc(Cc3cccc4ccccc34)s2)n1
Assay: fraction of microhomology deletions among edited reads; higher = more MH deletions
Conditions: mESC; 2uM; 72 h treatment, harvest day 5

Target	fraction of microhomology deletions among edited reads
32.0 (DMSO control at this site: 1-bp insertion 0.03, MH deletion 0.85, edited 0.898) AGAAGTCCAGGATCAGGGGGACTGGGGTCGGGAGGGTGGGGCAGGAAGGAAGCCAGAATCA	0.908
26.0 (DMSO control at this site: 1-bp insertion 0.518, MH deletion 0.262, edited 0.026) AGGGCGCGCCCCACGCACTCTGCGGCAAGTCCCTCTGCGGCAAGTCCTCGGCCCGGAAGAC	0.281
34.0 (DMSO control at this site: 1-bp insertion 0.184, MH deletion 0.385, edited 0.103) ATTATAGGACCCTGAGGGAGCAGAGATGTGGGAATGGGGGCCGAGCCAATTGTGATGTAAG	0.517
18.0 (DMSO control at this site: 1-bp insertion 0.114, MH deletion 0.789, edited 0.094) GCGCAAGTGCATAAGTTTTTCTTAAGGCGTGCCTTTAAGGCGTGCCTTTGTCGGTCCTGGA	0.791
41.0 (DMSO control at this site: 1-bp insertion 0.022, MH deletion 0.754, edited 0.115) AAAGAGACAGCAGGTATGAATCCATCTTCCTGACCCTTGGGACCAGCCGGGGCAGTGAAGC	0.703
15.0 GCGCCTCCAATGACCCAGTGGGATCCTACTCCATAATGGGATCCTGGGGATTCCTCGCTCC	0.39
47.0 (DMSO control at this site: 1-bp insertion 0.095, MH deletion 0.585, edited 0.118) GAGTGGTCCCGAGCCAGGAACTGTGTGTGTTGCAGGGGGGCAGTAACTCCCCAACTCCCTC	0.528
35.0 (DMSO control at this site: 1-bp insertion 0.01, MH deletion 0.72, edited 0.098) CCACTTTTAGAGAGGGTGAAAATCATCAGTTATCATCAGGGCAACAAATTGCTTTCTCCTA	0.732
16.0 (DMSO control at this site: 1-bp insertion 0.172, MH deletion 0.29, edited 0.05) CGGACTGCACACATGGGTAGGATCGTGCACGCGAGGTAGGATCGTGCACGCGAAGTTATTC	0.275
19.0 (DMSO control at this site: 1-bp insertion 0.121, MH deletion 0.101, edited 0.057) TCTGCAGGGGTCGGAACCCGGGGGCTAGGGCTATCCCGGGGGCTAGGGCTATTAGCGAACC	0.209
22.0 (DMSO control at this site: 1-bp insertion 0.573, MH deletion 0.229, edited 0.045) CTGATGGTTGAAGGATTTAGCCGGGGTCCTAGACGCCGGGGTCCTAGACGAAAGGGCCACG	0.188
38.0 (DMSO control at this site: 1-bp insertion 0.063, MH deletion 0.487, edited 0.17) GGGCTGGGTGCTAAAATGAGGAGCTCCAAGAAGACTGAGGTGAACCTGGAGGCCCCTGAGC	0.483
5.0 (DMSO control at this site: 1-bp insertion 0.214, MH deletion 0.567, edited 0.105) CGCTGACCCGAGACCTACGCGAACCGAAATCGGCGACCGGTGCGCAAGCAGGGCTGGCGTC	0.571
1.0 (DMSO control at this site: 1-bp insertion 0.521, MH deletion 0.323, edited 0.141) GTGTCACAGTGCACGAGTGACGGGATAATGTGCTGACAGGTAATTGATAGGCTTCCAACTT	0.248
0.0 (DMSO control at this site: 1-bp insertion 0.463, MH deletion 0.339, edited 0.14) AGGATTACCGAGACCTACGCGAACCGAAATCGCTGTCCGGTGCGCAAGCAGGGCTGGCGTC	0.304
3.0 (DMSO control at this site: 1-bp insertion 0.109, MH deletion 0.149, edited 0.09) TGCTAGCGCCCCCACAAAGCGGACCAGCCAGCACTATAGGGAATAAGGCCAACTTGCACCC	0.188
7.0 (DMSO control at this site: 1-bp insertion 0.128, MH deletion 0.374, edited 0.098) TACTCAACCGAGACCTACGCGAACCGAAATCGTATGCCGGTGCGCAAGCAGGGCTGGCGTC	0.45
39.0 (DMSO control at this site: 1-bp insertion 0.328, MH deletion 0.371, edited 0.204) CTGCACAGTCACTTAGGATAGGAGAAGATGATGTATAGGGTTTAGTGGGAGATGTTGCAAG	0.361

Target	fraction of microhomology deletions among edited reads
21.0 CGATTGAGAGTCAAACGGGCCAGAAAACTCCGGGAACGGGCCAGAAAACTCCGGGGCATGG	0.176
25.0 (DMSO control at this site: 1-bp insertion 0.017, MH deletion 0.774, edited 0.143) GGGCCTGAATGGTGTGGACATCTACTCGCTGGTGAGCTGGTGACTGAAAACATTCAGTGGC	0.772
27.0 CCAGAATTAGAACATATCATCTGGACCCTTTTCCATCTGGACCCTTTTCCAGCACACCCTG	0.104
40.0 (DMSO control at this site: 1-bp insertion 0.072, MH deletion 0.192, edited 0.189) GCGAATCAACTGTTCAACAACAGCAGCAGCCACCTGGAGGACTACAGTGGCCTGTCCGTGT	0.173
42.0 (DMSO control at this site: 1-bp insertion 0.145, MH deletion 0.655, edited 0.132) GGGCTAAACCTATGAGCACAGTAGAACTAAGGGTGGGTGGTGTAGCTAAAGAACTTGACCA	0.667
28.0 (DMSO control at this site: 1-bp insertion 0.035, MH deletion 0.77, edited 0.142) TGGTTCTTCCTTTGTAGAGAGTGTTCATCTGGGAATCTGGGACTTGGATGAGACAATCATT	0.777
2.0 (DMSO control at this site: 1-bp insertion 0.364, MH deletion 0.356, edited 0.125) GGTGCCCCCGAGACCTACGCGAACCGAAATCGATGTCCGGTGCGCAAGCAGGGCTGGCGTC	0.378
4.0 (DMSO control at this site: 1-bp insertion 0.146, MH deletion 0.523, edited 0.125) ACGCCTTAGTGCACGAGTGACGGGATAATGTGGTCTCAGGTAATTGATAGGCTTCCAACTT	0.545
31.0 (DMSO control at this site: 1-bp insertion 0.315, MH deletion 0.329, edited 0.026) ACCTCCACAGGCTGGGTGGCCCGGAGGCTGGGCGGCCCGGAGGCTGGGCTGGGCGAGTATC	0.512
29.0 (DMSO control at this site: 1-bp insertion 0.084, MH deletion 0.745, edited 0.133) TTGATGAACTTCCTCTTCTTCTCATGTCTCCGGTCTCCGGTAGGCCACGTGCATGGCCACT	0.692
8.0 GCATGCGTGTTTTGGGACAATGTAGTATACATTTGGGAGGCTCTCAGCTTTTCCCAATAAA	0.0765
17.0 (DMSO control at this site: 1-bp insertion 0.112, MH deletion 0.348, edited 0.058) CCATAGCGCGATAAATATGACGGCTCATCCTGTATGACGGCTCATCCTGTATCAACTGTCC	0.444
45.0 (DMSO control at this site: 1-bp insertion 0.017, MH deletion 0.666, edited 0.101) TTACACAGCATGAACTGCTAGGTGATGATGTCAGATTCGGTTTTACTAACTTCTCCAAAAA	0.608
30.0 (DMSO control at this site: 1-bp insertion 0.074, MH deletion 0.67, edited 0.142) GAGCTGGCATGAGTATTTGTGCCACATGGCTCCCACATGGCTCCACATGCAAGTTTGAAAC	0.69
44.0 (DMSO control at this site: 1-bp insertion 0.181, MH deletion 0.512, edited 0.123) ACACATACCTTCTTCGAGGCAGCCAGCATGATGAGACAGGTCTCCCACAAACACATCGTGT	0.506
20.0 (DMSO control at this site: 1-bp insertion 0.349, MH deletion 0.138, edited 0.084) TACAGGTGTAGACTGGTTACGTGGCTGCGGAATTGACTGGTTACGTGGCTGCGGAATTTTG	0.203
43.0 (DMSO control at this site: 1-bp insertion 0.134, MH deletion 0.714, edited 0.104) AGTTTAACTTACTCCGGCCAAAAAAGAACTGCACCTCTGGAGCGGGTTAGTGGTGGTGGTA	0.639
33.0 (DMSO control at this site: 1-bp insertion 0.008, MH deletion 0.771, edited 0.112) CATTAAGAGCAGCTGCCGGCCCCCAAGTGGACAGAGCTGGCCCTGCTGATTCAACAGTGCA	0.722
